Experimental data taken from the supplement of paper PMC8007513.
Counter-ions that a name gives are not always drawn. ± gives the standard error. In all, about 1,300 compounds went through this assay and about 130 (10%) showed an effect of 50% or more. This is one part of a sample in which strong results are shown more often than they occur.

Tested on: Trichoderma virens ATCC 9645
Experiment: growth yield (OD600) with compound + IPBC relative to untreated control; higher = less growth inhibition
Conditions: compound concentration: 100 uM, IPBC concentration: 200 ng/ml
Procedure, shortened: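 Library compounds (100 μM final), with or without a co-applied biocide (200 ng ml^−1), were added to 100 μl aliquots of Trichoderma virens ATCC 9645 spores at 15,000 spores ml^−1 in potato dextrose broth. Cultures were grown at 30 °C in 96-well plates, and OD600 was measured at 40 h and 72 h. Each growth value is a mean of duplicate screens, expressed relative to the control with neither agent.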

| Structure (SMILES) | growth yield (40 h) | growth yield (72 h) |
| --- | --- | --- |
| O=C(Cn1ccnc1[N+](=O)[O-])NCCO [Etanidazole] + CCCCNC(=O)OCC#CI [3-iodo-2-propynyl butylcarbamate (IPBC)] | 91.3 ± 3.3% | 92.2 ± 3.9% |
| O=C(O)C[C@H](O)C[C@H](O)/C=C/c1c(C2CC2)nc2ccccc2c1-c1ccc(F)cc1 [Pitavastatin calcium] + CCCCNC(=O)OCC#CI [3-iodo-2-propynyl butylcarbamate (IPBC)] | 14 ± 2.2% | 39.4 ± 3.4% |
| CCCCCN(C)CCC(O)(P(=O)(O)O)P(=O)(O)O [Ibandronate sodium] + CCCCNC(=O)OCC#CI [3-iodo-2-propynyl butylcarbamate (IPBC)] | 87.84 ± 0.48% | 96.8 ± 0.94% |
| Cc1c(OCC(F)(F)F)ccnc1C[S+]([O-])c1nc2ccccc2[nH]1 (stereo not given) [Lansoprazole] + CCCCNC(=O)OCC#CI [3-iodo-2-propynyl butylcarbamate (IPBC)] | 68.1 ± 2.1% | 91.87 ± 0.21% |
| O=P(O)(O)C(O)(Cn1ccnc1)P(=O)(O)O [Zoledronic acid hydrate] + CCCCNC(=O)OCC#CI [3-iodo-2-propynyl butylcarbamate (IPBC)] | 102 ± 6.3% | 105 ± 4.3% |
| Nc1nc(=O)c2nc(CNc3ccc(C(=O)N[C@@H](CCC(=O)O)C(=O)O)cc3)cnc2[nH]1 [Folic acid] + CCCCNC(=O)OCC#CI [3-iodo-2-propynyl butylcarbamate (IPBC)] | 84.82 ± 0.32% | 91.03 ± 0.84% |
| CNC(C)CCC=C(C)C (stereo not given) [Isometheptene mucate] + CCCCNC(=O)OCC#CI [3-iodo-2-propynyl butylcarbamate (IPBC)] | 101 ± 16% | 101 ± 8.4% |
| COc1cc([S+](C)[O-])ccc1-c1nc2cccnc2[nH]1 (stereo not given) [Sulmazole] + CCCCNC(=O)OCC#CI [3-iodo-2-propynyl butylcarbamate (IPBC)] | 110 ± 9.8% | 107 ± 4.2% |
| COc1ccc(CN2CCNCC2)c(OC)c1OC [Trimetazidine dihydrochloride] + CCCCNC(=O)OCC#CI [3-iodo-2-propynyl butylcarbamate (IPBC)] | 85 ± 2.1% | 91.87 ± 0.42% |
| CO[C@H]1/C=C/O[C@@]2(C)Oc3c(C)c(O)c4c(O)c(c(/C=N/N5CCN(C)CC5)c(O)c4c3C2=O)NC(=O)/C(C)=C\C=C\[C@H](C)[C@H](O)[C@@H](C)[C@@H](O)[C@@H](C)[C@H](OC(C)=O)[C@@H]1C [Rifampicin] + CCCCNC(=O)OCC#CI [3-iodo-2-propynyl butylcarbamate (IPBC)] | 89 ± 7% | 93.8 ± 3.6% |
| CCOc1ccccc1OCC1CNCCO1 (stereo not given) [Viloxazine hydrochloride] + CCCCNC(=O)OCC#CI [3-iodo-2-propynyl butylcarbamate (IPBC)] | 103 ± 19% | 102 ± 14% |
| C[C@@H](c1ncncc1F)[C@](O)(Cn1cncn1)c1ccc(F)cc1F [Voriconazole] + CCCCNC(=O)OCC#CI [3-iodo-2-propynyl butylcarbamate (IPBC)] | 5.24 ± 0.16% | 4.09 ± 0.1% |
| COc1ccc(CCN)cc1OC [Homoveratrylamine] + CCCCNC(=O)OCC#CI [3-iodo-2-propynyl butylcarbamate (IPBC)] | 89.3 ± 5.4% | 91.1 ± 6.4% |
| N[C@@H](C(=O)N[C@@H]1C(=O)N2C(C(=O)O)=C(Cl)CS[C@H]12)c1ccccc1 [Cefaclor hydrate] + CCCCNC(=O)OCC#CI [3-iodo-2-propynyl butylcarbamate (IPBC)] | 92.9 ± 8.1% | 96.7 ± 4% |
| C=CC[C@]1(O)CC[C@H]2[C@@H]3CCC4=CC(=O)CCC4=C3C=C[C@@]21C [Altrenogest] + CCCCNC(=O)OCC#CI [3-iodo-2-propynyl butylcarbamate (IPBC)] | 96.6 ± 1.6% | 93.8 ± 2.3% |
| OC(Cn1cncn1)(Cn1cncn1)c1ccc(F)cc1F [Fluconazole] + CCCCNC(=O)OCC#CI [3-iodo-2-propynyl butylcarbamate (IPBC)] | 57.7 ± 5.9% | 75.2 ± 8.5% |
| CC(C)n1c(/C=C/C(O)CC(O)CC(=O)O)c(-c2ccc(F)cc2)c2ccccc21 (stereo not given) [Fluvastatin sodium salt] + CCCCNC(=O)OCC#CI [3-iodo-2-propynyl butylcarbamate (IPBC)] | 13.8 ± 0.48% | 33.9 ± 0.52% |
| CC(C)c1c(C(=O)Nc2ccccc2)c(-c2ccccc2)c(-c2ccc(F)cc2)n1CC[C@@H](O)C[C@@H](O)CC(=O)O [Atorvastatin] + CCCCNC(=O)OCC#CI [3-iodo-2-propynyl butylcarbamate (IPBC)] | 69.3 ± 2.2% | 79.5 ± 1.3% |
| CC[N+](C)(CC)CCC[n+]1c(-c2ccccc2)c2cc(N)ccc2c2ccc(N)cc21 [Propidium iodide] + CCCCNC(=O)OCC#CI [3-iodo-2-propynyl butylcarbamate (IPBC)] | 8.1 ± 5.6% | 12.7 ± 0.32% |
| CN1[C@@H]2CC[C@H]1C[C@@H](OC(c1ccccc1)c1ccccc1)C2 [Benztropine mesylate] + CCCCNC(=O)OCC#CI [3-iodo-2-propynyl butylcarbamate (IPBC)] | 84.7 ± 2.1% | 96.1 ± 4.4% |
| Oc1cc(Cl)ccc1Oc1ccc(Cl)cc1Cl [Triclosan] + CCCCNC(=O)OCC#CI [3-iodo-2-propynyl butylcarbamate (IPBC)] | 3.02 ± 0.16% | 2.2 ± 0.1% |
| C#CCN(C)CCCOc1ccc(Cl)cc1Cl [Clorgyline hydrochloride] + CCCCNC(=O)OCC#CI [3-iodo-2-propynyl butylcarbamate (IPBC)] | 60.36 ± 0.32% | 87.2 ± 2.2% |
| C[C@H](CCC(=O)O)[C@H]1CC[C@H]2[C@@H]3[C@@H](O)C[C@@H]4C[C@H](O)CC[C@]4(C)[C@H]3CC[C@]12C [Urosiol] + CCCCNC(=O)OCC#CI [3-iodo-2-propynyl butylcarbamate (IPBC)] | 104 ± 12% | 99.7 ± 5.1% |
| Clc1ccccc1C(c1ccccc1)(c1ccccc1)n1ccnc1 [Clotrimazole] + CCCCNC(=O)OCC#CI [3-iodo-2-propynyl butylcarbamate (IPBC)] | 5.08 ± 0.32% | 3.46 ± 0.1% |
| CC(O)(CS(=O)(=O)c1ccc(F)cc1)C(=O)Nc1ccc(C#N)c(C(F)(F)F)c1 (stereo not given) [Bicalutamide] + CCCCNC(=O)OCC#CI [3-iodo-2-propynyl butylcarbamate (IPBC)] | 94 ± 12% | 97.5 ± 6.5% |
